Measured values published in PubChem BioAssay (Tox21).
Records with an inconclusive call do not appear. Active and inactive are the calls of the source. Calls come from the whole dose curve; as a rule, active = well fitted curve in the direction sought with a large enough effect in the repeat runs; inconclusive = weak or mixed curves; inactive = no such curve, though single readings can be large; an effect the other way counts as inactive or inconclusive.

How the values were obtained:
[1] = A CellTox Green Cytotoxicity Assay to monitor cytotoxicity in HEK293 cells - 32 hour (AID 1224881); note: nearly all actives have a fitted effect of over 40% in size
Procedure, shortened: (§1)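 Fluorescence from a DNA-binding dye excluded by viable cells was measured repeatedly in the same HEK293 wells (600 cells/well) during continuous compound exposure at 37 C. Each assay gives one read point: 0, 8, 16, 24, 32 or 40 h.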

[2] = A CellTox Green Cytotoxicity Assay to monitor cytotoxicity in HepG2 cells - 0 hour (AID 1224882); note: nearly all actives have a fitted effect of over 35% in size
Procedure, shortened: (§2)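 Real-time cytotoxicity: fluorescence of a cell-impermeant cyanine dye binding DNA of dead HepG2 cells, measured repeatedly (0–40 h) during compound exposure at 37 C. Cells seeded 600/well with reagent, dosed after 5 h.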

[3] = A CellTox Green Cytotoxicity Assay to monitor cytotoxicity in HepG2 cells - 32 hour (AID 1224883); note: nearly all actives have a fitted effect of over 50% in size
Procedure, shortened: as §2

[4] = A CellTox Green Cytotoxicity Assay to monitor cytotoxicity in HEK293 cells - 8 hour (AID 1224884); note: nearly all actives have a fitted effect of over 35% in size
Procedure, shortened: as §1

[5] = qHTS RealTime-Glo MT Cell Viability Assay in HepG2 cells - 16 hour (AID 1224885); note: nearly all actives have a fitted effect of over 50% in size; note: potency is the fitted concentration of half-maximal effect
Procedure, shortened: (§3)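 Cells + NanoLuc/prosubstrate dispensed (600 cells/well) → 5 h at 37 C/5% CO2 → compounds in DMSO transferred → 40 h incubation at 37 C, luminescence read at 0, 8, 16, 24, 32, 40 h.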

[6] = qHTS RealTime-Glo MT Cell Viability Assay in HEK293 cells - 24 hour (AID 1224886); note: nearly all actives have a fitted effect of over 50% in size; note: potency is the fitted concentration of half-maximal effect; for activity change, negative = cytotoxicity: top concentration of the series differs between compounds
Procedure, shortened: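 Tox21 10K qHTS, HEK293, 600 cells/well, RealTime-Glo reagent co-dispensed with cells; 5 h preincubation, compound by pintool, 37 C, luminescence at 0–40 h.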

[7] = qHTS RealTime-Glo MT Cell Viability Assay in HEK293 cells - 8 hour (AID 1224887); note: nearly all actives have a fitted effect of over 50% in size; note: potency is the fitted concentration of half-maximal effect; for activity change, negative = cytotoxicity: top concentration of the series differs between compounds
Procedure, shortened: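 Luminescence, which tracks viable cell number through reduction of the prosubstrate to a NanoLuc substrate, was read over continuous 37 C culture. Cells (600/well) were premixed with reagent and rested 5 h before 23 nL of compound in DMSO was pinned.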

[8] = A CellTox Green Cytotoxicity Assay to monitor cytotoxicity in HEK293 cells - 16 hour (AID 1224888); note: nearly all actives have a fitted effect of over 35% in size
Procedure, shortened: as §1

[9] = qHTS RealTime-Glo MT Cell Viability Assay in HepG2 cells - 0 hour (AID 1224889); note: nearly all actives have a fitted effect of over 50% in size
Procedure, shortened: as §3

[10] = A CellTox Green Cytotoxicity Assay to monitor cytotoxicity in HepG2 cells - 8 hour (AID 1224890); note: nearly all actives have a fitted effect of over 45% in size
Procedure, shortened: as §2
% is set by controls: 0 for no effect and ±100 for the full control effect.

CCCC(=O)O[C@]1(C(=O)COC(=O)CC)CC[C@H]2[C@@H]3CCC4=CC(=O)CC[C@]4(C)[C@H]3[C@@H](O)C[C@@]21C
inactive: cytotoxicity increase [1] -18.3% [at 15.8 µM] | cytotoxicity [2] -8.79% [at 15.8 µM] | cytotoxicity increase [3] -8.25% [at 15.8 µM] | cytotoxicity increase [4] -4.08% [at 15.8 µM] | activity change, negative = cytotoxic [5] 1.6% [at 15.8 µM] | activity change, negative = cytotoxicity [6] 2.56% [at 15.8 µM] | activity change, negative = cytotoxicity [7] 0.511% [at 15.8 µM] | activity change [8] -13.4% [at 15.8 µM, active compounds read high] | activity change, negative = cytotoxicity [9] -13.7% [at 15.8 µM] | cytotoxicity increase [10] -2.4% [at 15.8 µM]

CN1CCCN=C1/C=C/c1cccs1
inactive: Potency [1] | Potency [2] | Potency [3] | Potency [4] | Potency [5] | Potency [6] | Potency [7] | Potency [8] | Potency [9] | Potency [10]

Nc1ccc(Cl)cc1[N+](=O)[O-]
inactive: Potency [1] | Potency [2] | Potency [3] | Potency [4] | Potency [5] | Potency [6] | Potency [7] | Potency [8] | Potency [9] | Potency [10]

CCOC(=O)[C@@H](C)Oc1ccc(Oc2nc3ccc(Cl)cc3o2)cc1
active: Potency [5] 8.71 µM | Potency [6] 21.9 µM | Potency [7] 21.9 µM
inactive: Potency [1] | Potency [2] | Potency [3] | Potency [4] | Potency [8] | Potency [9] | Potency [10]

C[N+](C)(C)CCOC(N)=O
inactive: Potency [1] | Potency [2] | Potency [3] | Potency [4] | Potency [5] | Potency [6] | Potency [7] | Potency [8] | Potency [9] | Potency [10]

Cc1ccccc1N1C(=O)c2cc(S(N)(=O)=O)c(Cl)cc2NC1C (stereo not given)
inactive: Potency [1] | Potency [2] | Potency [3] | Potency [4] | Potency [5] | Potency [6] | Potency [7] | Potency [8] | Potency [9] | Potency [10]

CCCCC(CC)COC(=O)COc1ccc(Cl)cc1C (stereo not given)
inactive: Potency [1] | Potency [2] | Potency [3] | Potency [4] | Potency [5] | Potency [6] | Potency [7] | Potency [8] | Potency [9] | Potency [10]

O=C(CS)OCCOC(=O)CS
inactive: Potency [1] | Potency [2] | Potency [3] | Potency [4] | Potency [5] | Potency [6] | Potency [7] | Potency [8] | Potency [9] | Potency [10]

Nc1ccc(S(=O)(=O)O)cc1
inactive: Potency [1] | Potency [2] | Potency [3] | Potency [4] | Potency [5] | Potency [6] | Potency [7] | Potency [8] | Potency [9] | Potency [10]

Oc1cc(O)c(Cl)cc1Cl
inactive: Potency [1] | Potency [2] | Potency [3] | Potency [4] | Potency [5] | Potency [6] | Potency [7] | Potency [8] | Potency [9] | Potency [10]

O=C(O)c1cccc(O)c1
inactive: Potency [1] | Potency [2] | Potency [3] | Potency [4] | Potency [5] | Potency [6] | Potency [7] | Potency [8] | Potency [9] | Potency [10]

CC1(C)C(=O)N(Br)C(=O)N1Cl
inactive: Potency [1] | Potency [2] | Potency [3] | Potency [4] | Potency [5] | Potency [6] | Potency [7] | Potency [8] | Potency [9] | Potency [10]

CCC(C(=O)OCCOCCN(CC)CC)c1ccccc1 (stereo not given)
inactive: Potency [1] | Potency [2] | Potency [3] | Potency [4] | Potency [5] | Potency [6] | Potency [7] | Potency [8] | Potency [9] | Potency [10]

C=CC(C)=CCC=C(C)C
inactive: Potency [1] | Potency [2] | Potency [3] | Potency [4] | Potency [5] | Potency [6] | Potency [7] | Potency [8] | Potency [9] | Potency [10]

O=S1OCCO1
inactive: Potency [1] | Potency [2] | Potency [3] | Potency [4] | Potency [5] | Potency [6] | Potency [7] | Potency [8] | Potency [9] | Potency [10]

C[Si](NC1CCCCC1)(NC1CCCCC1)NC1CCCCC1
inactive: Potency [1] | Potency [2] | Potency [3] | Potency [4] | Potency [5] | Potency [6] | Potency [7] | Potency [8] | Potency [9] | Potency [10]

COC(=O)c1cc(S(N)(=O)=O)ccc1OC
inactive: Potency [1] | Potency [2] | Potency [3] | Potency [4] | Potency [5] | Potency [6] | Potency [7] | Potency [8] | Potency [9] | Potency [10]

NC(=O)Nc1ccc(Cl)c(Cl)c1
inactive: Potency [1] | Potency [2] | Potency [3] | Potency [4] | Potency [5] | Potency [6] | Potency [7] | Potency [8] | Potency [9] | Potency [10]

COc1cc2[nH]c(=O)[nH]c(=O)c2cc1OC
inactive: Potency [1] | Potency [2] | Potency [3] | Potency [4] | Potency [5] | Potency [6] | Potency [7] | Potency [8] | Potency [9] | Potency [10]

[O]=[Bi]
inactive: cytotoxicity increase [1] -0.855% [at 6.97 µM] | cytotoxicity [2] 1.27% [at 6.97 µM] | cytotoxicity increase [3] -9.49% [at 6.97 µM] | cytotoxicity increase [4] -5.25% [at 6.97 µM] | activity change, negative = cytotoxic [5] 1.05% [at 6.97 µM] | activity change, negative = cytotoxicity [6] 5.04% [at 6.97 µM] | activity change, negative = cytotoxicity [7] 1.28% [at 6.97 µM] | activity change [8] -2.4% [at 6.97 µM, active compounds read high] | activity change, negative = cytotoxicity [9] 1.28% [at 6.97 µM] | cytotoxicity increase [10] 2.13% [at 6.97 µM]

O=C(O)c1cccnc1C(=O)O
inactive: Potency [1] | Potency [2] | Potency [3] | Potency [4] | Potency [5] | Potency [6] | Potency [7] | Potency [8] | Potency [9] | Potency [10]

Cc1nc2ccccc2s1
inactive: Potency [1] | Potency [2] | Potency [3] | Potency [4] | Potency [5] | Potency [6] | Potency [7] | Potency [8] | Potency [9] | Potency [10]
